The whole screen tested about 31,000 sequences, of which about 1,400 (4.5%) were called active. Only a selection was taken, and actives are over-represented in it overall. Values without a mark were called inactive.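 Rule for the calls: active = median seed-adjusted z-score above 1 or below -1; inactive = the rest.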

The assay can be described thus: Novel Modifiers of Survival Motor Neuron (SMN) Protein: Gene Identification via Genome-wide siRNA Screen.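 Note: luminescence tracks full-length SMN protein made from the SMN2 reporter.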 Particulars: HEK293T SMN2-luciferase reporter, siRNA knockdown, 72 h; actives lie on both sides. An excerpt:
Spinal muscular atrophy (SMA) is the most common neuromuscular autosomal recessive disorder and one of the leading genetic causes of infant death. SMA results from mutations inducing loss of function or deletion in the survival of motor neuron-1 gene (SMN1), leading to deficiency of the survival motor neuron (SMN) protein. Although a second nearly identical gene, SMN2, is retained in humans, its expression primarily produces an aberrantly spliced isoform that is largely unstable and quickly degraded. We performed a genome-wide RNAi screen using a cell-based reporter assay to identify genes and pathways that modulate SMN protein stability. The screen identified over 200 genes that led to the greatest increase or decrease in luciferase expression.
Using HEK293T cells stably expressing a luciferase reporter that combines the promoter and splicing based cassettes in tandem with the major portion of the native SMN2 cDNA with luciferase, we performed a genome-wide RNAi screen to identify modulators of SMN protein levels. Luciferase is expressed when full-length SMN protein is generated with luminescence signal proportional to SMN protein levels. Our luciferase-based reporter assay was used to screen Ambion Silencer Select Human Druggable Genome siRNA library (10418 genes, 3 unique siRNAs per gene) using lipid-based reverse transfection.
Briefly, 1 pmol of each siRNA was spotted to a well of a 384-well plate (Corning, Corning, NY) and 20 microL of serum-free DMEM containing […] of Lipofectamine RNAiMax (Life Technologies, Carlsbad, CA) was then added to each well. Transfected cells were maintained at 37 degrees C in 5% CO2 for 72 hours, 20 microL of ONE-Glo Reagent (Promega) was added to wells for luciferase quantification. Raw luminescence reads were normalized to Ambion(R) Silencer(R) Negative Control #2 siRNA, then log10 transformed. A robust statistical measure of median absolute deviation (MAD) to standardize siRNA activities from each screen. Common Seed Analysis was used to help prioritize clean hits as opposed to those appearing to arise from seed based off-target effects. Candidate modulators were defined as the genes having a MAD score greater than 1.0 or less than -1.0.
On the technique in general: In a reporter assay the amount or activity of a reporter protein is the signal.
On to CUGCGGACCCAAUACAUGATT against ARID3A, for which the median seed-adjusted z-score is -1.11 (active). The result for AGCCUGUGAUGACUACAGATT against MGP reads -0.0854; that for CUAAAAGACCGAACAAUAATT against HNRPUL1, -0.047. The result for GCAGAGAAAAUAUAACUGATT against NPHP1 reads -0.0667.

In the case of CUGCCGCAAUGACAACAAATT against TRIM42, the median seed-adjusted z-score is -0.153.

On to CCACCUUACUUUCCUGAAUTT against TMEM171, for which the median seed-adjusted z-score was 0.278. The same measure for CGAACGAUUUCCCAAGUUATT against NXF1: -4.46 (active); for GCAUUCGAAUUAUAGAACATT against SLC16A14: 0.464; for GCCUUUCAGUCAUCGCGCATT against PLXND1: -0.064.

Regarding CCUUCUCAACAUAGGAUAATT against ZNF257, the median seed-adjusted z-score was 0.306.

Turning to GGACCUCAAAGUUGUCUAUTT against AP1S1, the median seed-adjusted z-score is -1.04 (active).

As for GCUCUACUAUUUCUACGAUTT against SPPL2B, the median seed-adjusted z-score was 0.0324. The result for CCGUUGUUGUAAGAAGAAATT against MICA reads -0.0635; that for GGCCGUGGAUCAUCACUAUTT against FLJ16165, -0.404. With GAUCAUUGAGAACACGUAUTT against RNF121, the median seed-adjusted z-score was -0.53. The same measure for CAUGGGACCUGAUUCAAGATT against FCER2: -1.75 (active); for CUCCUGCAGUUGAAGGUGATT against FKBP8: -0.304. The same measure for GCAUGUAAGAAUCCACAAUTT against ZNF187: 0.419.

Regarding GAUACUACCCUGAUCAUAUTT against TMTC3, the median seed-adjusted z-score is 0.266. The same measure for CGAACCUAAUGCUCAACAATT against PREX2: -0.0625; for CACAGAUCAUUAUCUAAAUTT against LONP2: 1.52 (active). The result for GGACGGCUUUCUGCAAAGATT against GLRA2 reads -0.927.

AAAUCUUCUUUCGACAACATT against RAB37: the median seed-adjusted z-score is 0.0678. The result for CAUGAGAUACGAUACACUATT against TRMT6 reads 0.069; that for GCGUGAUCAUCGAUGUGGATT against SLC5A7, 0.624; that for CGUCAUCACCCUCAACUAUTT against NLGN3, -0.0279. In the case of GCAAAGGCACUGAAUCGAATT against MAP4K5, the median seed-adjusted z-score was -0.309. On to GGAUGAGAAGGAUAAUGAUTT against IRF6, for which the median seed-adjusted z-score is -1.79 (active). The same measure for AGCUACAAUUUGAAAGAGATT against RNF144A: -0.185; for GCCUGCAAGUGUCCCAAAATT against NTN1: -0.0419. The same measure for CCGCUGAGGUGACAACAAATT against XRCC5: -1.11 (active). The same measure for ACAAUGAACUGGAUCAACATT against TBX20: 0.00303.

For the sequence GGAGAGACCAGUAAACCGATT against NSFL1C, the median seed-adjusted z-score was -0.0899. The result for CCAGACCACUUGCUAUGAATT against GATA6 reads 0.546. Turning to GGAGAGACUUUUUACAACUTT against CACNG6, the median seed-adjusted z-score was -0.0499.

With GGAUUGAAGAUACUACAAATT against THOC1, the median seed-adjusted z-score was -3.04 (active). The result for CAGUUACUAUAAAAACCGATT against ZNF711 reads 0.254. The result for GCGAAAUUUUGGAUAUCAATT against KIF23 reads -0.449. The result for GGAUUCACACGGGAAUUAATT against ZNF649 reads 0.259. Turning to CCACCGAUUUGAUCCCAAATT against NAPSA, the median seed-adjusted z-score is -0.336.

CUGUAUGGGUGGUCAAUCATT against ABCA1: the median seed-adjusted z-score is -1.27 (active).

For GCUUAUGGAUGGAGACCAATT against RNF34, the median seed-adjusted z-score was -0.0857.

With GCUGUGAUCUCAUGGAUCATT against KLHL3, the median seed-adjusted z-score is -0.237. The result for GGUCUUUACUGGAUUCAGATT against SERINC3 reads 0.29; that for CAACUACACUGUCAACUACTT against DTX2, 0.0597; that for AGACCCAGCUAGAUUCUGATT against GPR152, -0.9. The same measure for GAACGGCUCUUAAGAUCAATT against CACNA1D: -0.0856; for UCAUGCUCAUUGGGAAUAATT against RAB2B: 0.882; for GAAUUGGAGAGCACCAAUATT against POLR2B: -4.81 (active). The result for GAUCUGCAUCAAUACUGAATT against FBLN5 reads -0.0832; that for CACUAUCAGUUGGAACAGATT against CD36, -0.000845. For the sequence GGACCUGCAUAUGAAAGUATT against PCDH8, the median seed-adjusted z-score was -1.03 (active).

In the case of GGAUCUUCCUUAUUACUCUTT against UBE4A, the median seed-adjusted z-score is -0.285. The same measure for GGCUUAGGAUGGAGACCUATT against TGDS: -0.196; for UGAACCUUGUGAUAGAUGATT against SNRPG: -3.09 (active). The result for CCAAGGAGGUGCACUAUAATT against FHL1 reads 0.574; that for UCAACUGACUCAUACCUGUTT against KCNMB1, -0.465. The result for GCAUUGACUUGGGUGAAGATT against GPR101 reads -0.265; that for GGGCUACCAUCUCCUUUCATT against SLC23A3, -0.254; that for CACCUGAAGUAAAUCGGAUTT against SF3B14, -1.26 (active).

In the case of GGCACUAUUCUGCUAAGAATT against RAPGEF5, the median seed-adjusted z-score was 0.529. Turning to CGAAGACACGUAGCCCUAATT against PUS3, the median seed-adjusted z-score was 0.584.

CAAGAAUGACUGUGAUGAATT against PLA2G12A: the median seed-adjusted z-score is 0.139. The result for GUGUAAGAACUACUACAGATT against HPR reads 0.237. The same measure for AGAGGAACUUUAUUCUUGATT against HNRNPUL2: -0.0273. The same measure for CAUGGACCCUGAUGACAUATT against UROD: 1.11 (active); for GUUCAUCCCUUAUUCGACATT against ZNF215: 0.485; for UCAACCCUCUGAUAGAAGATT against EID2: -1.04 (active). Regarding GCUUCGUGAGCUUUGAUAATT against BRUNOL5, the median seed-adjusted z-score was 0.333.

These data come from PubChem BioAssay AID1347426 (Functional Genomics Laboratory (NCATS/FGL), 2020).
